Screening data (PubChem)
Marburg entry inh: Marburg virus entry inhibition; Marburg virus pseudotyped entry inhibition, cell reporter; Potency, µM (highest dose often 37.8 µM), actives largely listed as inhibitors; 300,000 compounds, 1.8% hits; AID 540276; calls by dose curve; tested in HEK293 cells
CHX counter: counter-screen hit for Shiga toxin inhibitors, cycloheximide. cell reporter, cycloheximide protein synthesis inhibition counterscreen. max response, %. 300,000 compounds, 12% hits; in the data active = max response mostly above about 13%, no sharp cut-off; inactive = mostly below about 14%; also: read at 38.3 µM for the half of the compounds with a filed dose
Pf growth 48h: P. falciparum growth inhibition at 48 hours (one generation); P. falciparum luciferase growth in erythrocytes, 48 h; Potency, µM (series often up to 28.7 µM), hits mostly inhibitors; 310,000 compounds, 5.9% hits; AID 504832
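Read-out is firefly luciferase luminescence from an integrated reporter in P. falciparum, so falling signal marks reduced parasite growth. Infected erythrocytes were at 2% hematocrit and 0.1% parasitemia (final) in Albumax-supplemented RPMI 1640.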
LASV entry inh: Lassa virus entry inhibition; Lassa virus pseudotype entry inhibition, cell reporter; Potency, µM (top dose mostly 37.9 µM), actives largely listed as inhibitors; 300,000 compounds, 1.2% hits; calls by dose curve; tested in HEK293 cells; also: nearly all actives have a fitted effect of over 50% in size
Pf growth 96h: P. falciparum growth inhibition at 96 hour, primary screen for plastid delayed-death inhibitors | Potency, µM (titrated, usually from 28.7 µM), usual class: inhibitors | 320,000 compounds, 6.9% hits | AID 504834 | P. falciparum luciferase reporter growth, 96 h
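Luminescence readout: decreased luciferase signal marks inhibited growth of reporter-expressing P. falciparum in infected red cells (2% hematocrit, 0.05% parasitemia final), exposed to compound two generations (96 h, 37 C, 5% CO2).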
Shiga toxin inh: blocks Shiga toxin action in Vero cells; Vero cells, Shiga toxin protein synthesis inhibition reporter; inhibition, % at 38.7 µM; 290,000 compounds, 9.2% hits; AID 2315; in the data active = inhibition mostly above about 28%, no sharp cut-off; inactive = mostly below about 43%
Numbers stand for hits; - = inactive; ? = inconclusive; . = no result shown; [ ] = another dose, or the depositor's remark. Compounds with a hit are over-represented: about 19% of the library has one in this group of screens. Unless noted, calls follow the shape of the dose curve; as a rule, active = well fitted inhibition curve with a large enough effect; inconclusive = small, poorly fitted or top-dose-only effect, or another doubt; inactive = no such curve, though single readings can be large or run the other way.

SMILES	Marburg entry inh	CHX counter	Pf growth 48h	LASV entry inh	Pf growth 96h	Shiga toxin inh
COc1ccccc1Nc1nn2c(=O)c3ccc(C(=O)N4CCCC(C)C4)cc3nc2s1 (stereo unspecified)	?	-	8.3µM	?	-	-
COc1cc([N+](=O)[O-])c2ncccc2c1	.	-	.	.	.	-
CN(C)c1oc(-c2ccccc2F)nc1C#N	-	-	-	-	?	-
CN(C)CC(C)(C)CNS(=O)(=O)CC12CCC(CC1=O)C2(C)C (stereo unspecified)	-	-	-	-	.	-
CNC(=S)SCCOc1ccccc1	-	20.8	-	-	-	101.4
COc1ccc(C(=O)NC(=S)NNC(=O)c2cnccn2)cc1	?	-	2.62µM	-	?	-
O=C(NC(=S)NNC(=O)c1cnccn1)c1ccc(Cl)cc1	-	-	4.15µM	-	?	-
CCOc1cccc(C(=O)NNC(=O)C2C3C=CC(C3)C2C(=O)O)c1 (stereo unspecified)	-	20	-	-	-	-
O=C(COC(=O)c1ccc(-n2cnnn2)cc1)c1ccc(Br)cc1	-	.	?	-	?	.
COc1ccc(C)cc1Nc1nnc(C)c(=O)[nH]1	-	-	-	-	-	-
Cc1cccc(OCC(=O)Nc2ccccc2N2CCN(C(=O)C(C)C)CC2)c1C	-	-	-	-	-	-
CN(CC(=O)Nc1cccc(F)c1)CC(=O)Nc1cccc(S(=O)(=O)N2CCCCCC2)c1	.	-	?	.	-	-
Clc1ccc(-n2cc(-c3ccc(Br)cc3)[n+]3c2CCCCC3)cc1	.	-	?	.	?	-
CSCCC(NC(=O)c1ccco1)C(=O)N1CC=C(c2ccccc2)CC1 (stereo unspecified)	-	-	-	-	-	-
CC(=O)OC1CC(OC2C(O)CC(OC3C(O)CC(OC4CCC5(C)C(CCC6C5CC(O)C5(C)C(C7=CC(=O)OC7)CCC65O)C4)OC3C)OC2C)OC(C)C1OC1OC(CO)C(O)C(O)C1O (stereo unspecified)	.	-	.	.	.	-
CCN(CC)Cc1cc2[nH]c3c4ccc(Cl)cc4ncc3c2cc1OC	.	-	0.074µM	.	0.093µM	-
O=C1C2C3C=CC(CC3)C2C(=O)N1c1ccc(Br)cc1[N+](=O)[O-] (stereo unspecified)	-	-	-	-	-	-
COc1ccccc1NC(=O)COC(=O)C1CC2C=CC1C2 (stereo unspecified)	-	15.4	-	?	-	-
COc1ccc(CCC(=O)Nc2cc(S(=O)(=O)N3CCCCC3)ccc2N(C)C)cc1	.	.	10.4µM	.	?	.
CC1(C)CC(=O)c2sc(NS(=O)(=O)c3ccccc3)nc2C1	-	-	-	-	-	-
O=C(Nc1ncc([N+](=O)[O-])s1)C1CC(=O)N(c2ccc(F)cc2)C1 (stereo unspecified)	-	-	-	-	-	-
COc1cc(/C=C/c2ccc3cccc(OC)c3n2)c(OC(C)=O)c([N+](=O)[O-])c1	?	-	.	?	?	-
CCOC(=O)[C@H]1[C@H]2COc3cc(OC)ccc3[C@@H]2N2C(=O)N(c3ccc(Cl)cc3)C(=O)[C@@]12C	.	-	-	.	5.2µM	-
Cc1cccc(NC(=O)/C(C#N)=C/c2cn(CC(=O)NCc3ccco3)c3ccccc23)c1	?	-	-	-	-	-
COc1ccc(CN(C)CCc2ccccn2)cc1OC	-	-	-	-	?	-
SMILES	Marburg entry inh	CHX counter	Pf growth 48h	LASV entry inh	Pf growth 96h	Shiga toxin inh
Cc1nn(-c2ccccc2)c2sc(C(=O)N3CCc4ccccc4C3)cc12	?	-	-	-	?	-
CN1CCN(CCCNC(=O)c2ccc(CSCc3cccc(Cl)c3)o2)CC1	?	-	-	11µM	-	-
COc1ccc(C(=O)Nc2cccc(/C=C/c3nc4ccccc4c(=O)[nH]3)c2)cc1	.	20	-	.	-	107
CS(=O)(=O)N(CC(=O)N1CCCCCC1)c1ccc2c(c1)OCCO2	-	-	-	-	.	-
Cc1cc(C)cc(NC(=O)c2cc(C)nc3ccccc23)c1	-	-	?	-	11.7µM	-
Cc1ccc(NC(=O)c2ccc([N+](=O)[O-])o2)cc1C	?	41	?	?	-	108
O=C(Nc1ccc(N2CCOCC2)cc1)c1ccncc1	-	13.6	-	-	?	32.3
COc1ccc(NS(=O)(=O)c2ccc(SC)cc2)cc1	-	-	-	?	-	-
